Measured values from PubChem BioAssay AID1159580 (chemical genetic matrix, 2015).
Where “and” joins values, the source holds several entries; their conditions need not be identical. Equal values may be shown once. In all, about 5,500 compounds went through this assay and about 2,000 (36%) were called active. Another 18% or so got no clear call; they are omitted. No stated cut-off is given here; in the data, active means normalized growth mostly below about 0.91 (no sharp cut-off); inconclusive means no clear call, values can overlap the other calls; inactive means mostly above about 0.92. Some of the results follow.

Assay: chemical genetic growth profiling, strain panel (AID 1159580);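 further: tested at 20 µM; growth read once vehicle control cultures reached saturation at 30 °C; 1 = growth at the plate median or of vehicle wells; lower values mean less growth of the strain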
Settings: S. cerevisiae deletion strains, growth OD

Measured: normalized growth

CCCN(CCC)c1c([N+](=O)[O-])cc(C(F)(F)F)cc1[N+](=O)[O-]
inactive: locus YAL013W, strain DEP1, active compounds read low 1.02 | locus YAL021C, strain ccr4, active compounds read low 1 | locus YAL026C, strain drs2, active compounds read low 0.999 | locus YAL030W, strain snc1, active compounds read low 1 | locus YBL061C, strain skt5, active compounds read low 1.01 | locus YBR009C, strain hhf1, active compounds read low 0.995 | locus YBR021W, strain FUR4, active compounds read low 1.03 | locus YBR023C, strain chs3, active compounds read low 1.01 | locus YBR171W, strain sec66, active compounds read low 0.985 | locus YBR229C, strain ROT2, active compounds read low 1 | locus YBR231C, strain swc5, active compounds read low 1.02 | locus YBR279W, strain paf1, active compounds read low 1.01 | locus YCL011C, strain gbp2, active compounds read low 0.97 | locus YCL016C, strain dcc1, active compounds read low 1 | locus YCL029C, strain bik1, active compounds read low 1.01 | locus YCL061C, strain MRC1, active compounds read low 0.984 | locus YCL069W, strain vba3, active compounds read low 0.977 | locus YCR088W, strain abp1, active compounds read low 0.976 | locus YDL005C, strain med2, active compounds read low 1.01 | locus YDL035C, strain GPR1, active compounds read low 1.04 | locus YDL040C, strain nat1, active compounds read low 1 | locus YDL074C, strain BRE1, active compounds read low 1.04 | locus YDL101C, strain DUN1, active compounds read low 0.997 | locus YDL134C, strain PPH21, active compounds read low 0.995 | locus YDL185W, strain tfp1, active compounds read low 1.02 | locus YDL192W, strain arf1, active compounds read low 1.02 | locus YDR001C, strain nth1, active compounds read low 0.981 | locus YDR069C, strain doa4, active compounds read low 1.02 | locus YDR101C, strain arx1, active compounds read low 1.01 | locus YDR137W, strain rgp1, active compounds read low 0.957 | locus YDR150W, strain NUM1, active compounds read low 1.02 | locus YDR159W, strain sac3, active compounds read low 0.989 | locus YDR162C, strain NBP2, active compounds read low 1 | locus YDR195W, strain ref2 0.987 | locus YDR297W, strain sur2, active compounds read low 1 | locus YDR318W, strain mcm21, active compounds read low 1.01 | locus YDR334W, strain swr1, active compounds read low 0.994 | locus YDR335W, strain msn5, active compounds read low 1.01 | locus YDR388W, active compounds read low 1 | locus YDR392W, strain spt3, active compounds read low 0.919 | locus YDR502C, strain sam2, active compounds read low 1.02 | locus YEL003W, strain gim4, active compounds read low 0.974 | locus YEL037C, strain rad23, active compounds read low 0.988 | locus YEL061C, strain CIN8 (second series), active compounds read low 0.981 | locus YEL061C, strain CIN8, active compounds read low 1.01 | locus YER015W, strain faa2, active compounds read low 1.01 | locus YER016W, strain bim1, active compounds read low 1 | locus YER110C, active compounds read low 1.01 | locus YER111C, strain swi4, active compounds read low 0.98 | locus YER155C, strain BEM2 (second series), active compounds read low 1 | locus YER155C, strain BEM2, active compounds read low 1.01 | locus YER167W, strain BCK2, active compounds read low 0.997 | locus YFR010W, strain ubp6, active compounds read low 0.996 | locus YGL078C, strain dbp3, active compounds read low 1.01 | locus YGL086W, strain mad1, active compounds read low 1.01 | locus YGL167C, strain pmr1, active compounds read low 1.01 | locus YGL173C, strain kem1, active compounds read low 1.02 | locus YGL227W, strain vid30, active compounds read low 0.982 | locus YGL240W, strain doc1, active compounds read low 1.05 | locus YGL248W, strain PDE1, active compounds read low 0.99 | locus YGL253W, strain hxk2, active compounds read low 1.01 | locus YGR078C, strain PAC10, active compounds read low 1.02 | locus YGR135W, strain pre9, active compounds read low 1.02 | locus YGR229C, strain SMI1, active compounds read low 1.01 | locus YGR252W, strain gcn5, active compounds read low 1.05 | locus YHR013C, strain ard1, active compounds read low 1.06 | locus YHR027C, strain rpn1, active compounds read low 1.03 | locus YHR030C, strain SLT2, active compounds read low 1.01 and 0.97 | locus YHR079C, strain IRE1 (second series), active compounds read low 1.02 | locus YHR079C, strain IRE1, active compounds read low 0.979 | locus YHR094C, strain hxt1, active compounds read low 1.01 | locus YHR129C, strain ARP1, active compounds read low 0.99 | locus YHR142W, strain chs7, active compounds read low 0.975 | locus YHR200W, strain rpn10, active compounds read low 1.01 | locus YIL066C, strain RNR3, active compounds read low 1.02 | locus YIL073C, strain SPO22, active compounds read low 1.04 | locus YIL125W, strain kgd1, active compounds read low 1 | locus YIR030C, strain dcg1, active compounds read low 1.01 | locus YJL092W, strain hpr5, active compounds read low 0.976 | locus YJL095W, strain BCK1 (second series), active compounds read low 1.01 | locus YJL095W, strain BCK1, active compounds read low 0.99 and 0.98 | locus YJL115W, strain asf1, active compounds read low 0.998 | locus YJL129C, strain trk1, active compounds read low 0.96 | locus YJL134W, strain LCB3, active compounds read low 1 | locus YJL154C, strain vps35, active compounds read low 0.978 | locus YJL164C, strain tpk1, active compounds read low 0.991 | locus YJL166W, strain qcr8, active compounds read low 1.02 | locus YJL168C, strain set2, active compounds read low 1.01 | locus YJL187C, strain SWE1 (second series), active compounds read low 1.02 | locus YJL187C, strain SWE1, active compounds read low 1.01 | locus YJR043C, strain POL32, active compounds read low 1.01 | locus YJR066W, strain TOR1, active compounds read low 0.914
